# This is a sample that favours compounds with a hit; in the whole collection about 7.4% have one here.
# ELG1 genotoxic: qHTS screen for small molecules that induce genotoxicity in human embryonic kidney (HEK293T) cells expressing luciferase-tagged ELG1 | HEK293T ELG1-luciferase reporter, luminescence, 16 h | Potency, µM (doses to about 46 µM), for inactives: at the highest dose activity change, positive = activation, hits mostly activators | hit rate 1.3% among 330,000; also: % of control where 0% means no effect; nearly all actives have a fitted effect of over 60% in size
#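 HEK293T cells expressing luciferase-tagged ELG1 were treated with compound or DMSO for 16 hr at 37°C. Luciferase activity was then read after 30 min with ONE-Glo at room temperature; rising signal flags genetic stress.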
# Rab9 prom act: qHTS Assay for Rab9 Promoter Activators | Huh7 Rab9 promoter-luciferase reporter, luminescence, 24 h | Potency, µM (top dose mostly 9.22 µM), inactives show at the highest dose activation, negative = inhibition, usual class: activators | hit rate 2.8% among 320,000; also: % of control where 0% means no effect; nearly all actives have a fitted effect of over 60% in size
#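 Steps: seed 1500 Huh7 Rab9-luc cells per well, rest 2 h at 37 °C; add compound in DMSO; incubate 24 h; add luciferase reagent, 10 min ambient; read luminescence.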
# Luc counter: Counterscreen for Luciferase (Kinase-Glo TM) Inhibition. Kinase-Glo luciferase, ATP luminescence, 8 min. Potency, µM (doses to about 38.3 µM), for the others: at the top dose activity change, negative = inhibition, most hits filed as inhibitors. hit rate 0.28% among 200,000; also: % is scaled to controls: 0 for no effect and ±100 for the full control effect; nearly all actives have a fitted effect of over 60% in size
#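 Recombinant Kinase-Glo luciferase, 10 uM ATP (linear range), luciferin; imidazole pH 7.2 / KCl / MgCl2 / Tween / BSA buffer; 8 min RT; luminescence.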
# NPC1 prom act: qHTS Assay for NPC1 Promoter Activators | Huh7 NPC1 promoter luciferase reporter, 24 h | Potency, µM (titrated, usually from 9.22 µM), for inactives: at the highest dose activation, usual class: activators | hit rate 2.4% among 320,000; also: % of control where 0% means no effect; nearly all actives have a fitted effect of over 60% in size
#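 Quantitative HTS used a cell-based reporter: Huh7 cells stably bearing the NPC1 promoter upstream of luciferase were treated with compounds for 24 h, and promoter activation was read as luminescence.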
# SMN2 splice up: qHTS Assay for Enhancers of SMN2 Splice Variant Expression; HEK293 SMN2-luciferase splicing reporter, luminescence, 30-36 h; Potency, µM (highest dose often 46.1 µM), for the others: at the top dose activity change, positive = activation, usual class: activators; hit rate 2.8% among 210,000; also: % of control where 0% means no effect; nearly all actives have a fitted effect of over 55% in size
#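 HEK293 cells carry an SMN2 minigene-luciferase reporter in which exon 7 inclusion puts luciferase in frame. Cells were seeded at 2000 cells/well, attached for 10-12 hours, then exposed to compounds for 30-36 hours at 37C before ONE-Glo luminescence.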
# FLuc modulator: qHTS profiling assay for firefly luciferase inhibitor/activator using purifed enzyme and Km concentrations of substrates (counterscreen for miR-21 project) | purified FLuc, Km substrates, luminescence inhibition | Luciferin 4-monooxygenase (Photinus pyralis), P08659 | hit rate 6.9% among 360,000 | Potency, µM (highest dose often 57.5 µM), for inactives: top-dose activity change, negative = inhibition, usual class: inhibitors;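 also: plate controls were vehicle for no effect and reference inhibitor for full effect; nearly all actives have a fitted effect of over 55% in size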
# Target sequence (P08659 whole entry, looked up): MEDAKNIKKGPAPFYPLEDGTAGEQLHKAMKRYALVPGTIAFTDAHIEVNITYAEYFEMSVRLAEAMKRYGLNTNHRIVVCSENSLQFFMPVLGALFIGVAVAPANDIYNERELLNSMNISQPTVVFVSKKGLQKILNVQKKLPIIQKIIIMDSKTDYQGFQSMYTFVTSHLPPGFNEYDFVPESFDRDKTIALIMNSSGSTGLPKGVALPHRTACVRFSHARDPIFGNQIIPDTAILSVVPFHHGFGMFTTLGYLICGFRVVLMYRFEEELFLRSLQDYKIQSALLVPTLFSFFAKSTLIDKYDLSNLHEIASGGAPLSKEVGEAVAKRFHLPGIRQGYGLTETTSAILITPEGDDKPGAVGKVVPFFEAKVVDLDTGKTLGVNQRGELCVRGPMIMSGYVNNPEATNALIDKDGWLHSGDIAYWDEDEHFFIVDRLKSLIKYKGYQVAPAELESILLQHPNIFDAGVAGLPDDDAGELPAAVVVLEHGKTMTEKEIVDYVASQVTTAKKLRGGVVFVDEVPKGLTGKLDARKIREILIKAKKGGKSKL
#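 Biochemical qHTS of compounds, final roughly 60 µM downward over six points, against 10 nM purified firefly luciferase using Km concentrations of substrates (10 uM D-luciferin, 10 uM ATP) in Tris acetate pH 7.5 buffer; luminescence output.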
# * marks the source's active call; other numbers are inactive results; ? = inconclusive; . = not tested or not shown; [ ] = dose if it differs, or a comment. Calls follow the shape of the dose curve; as a rule, active = well fitted curve in the direction sought with a large enough effect; inconclusive = small, poorly fitted or top-dose-only effect, or another doubt; inactive = no such curve, though single readings can be large; an effect the other way counts as inactive or inconclusive. Potency is read from the fitted curve at half-maximal effect.
SMILES,ELG1 genotoxic,Rab9 prom act,Luc counter,NPC1 prom act,SMN2 splice up,FLuc modulator
S=c1nc(COc2ccccc2)[nH]c2ccccc12,16%,?,.,?,.,24µM*
CCOc1ccc(N=C(NN)c2ccc3ccccc3n2)cc1,?,?,-1%,29%,15%,11µM*
COC(=O)c1ccc(CN2CCN(CC=C(C)C)C(CCO)C2)cc1 (stereo not drawn),2%,-2%,1%,-1%,.,17µM*
Cc1ccc(NC(=O)c2cc(NC(=O)c3ccco3)ccc2N2CCOCC2)cc1Cl,8%,0%,0%,-10%,-4%,5%
CCOc1ccc(CN2CCN(C3CCSCC3)CC2CCO)cc1 (stereo not drawn),1%,-10%,1%,-2%,.,1%
O=C(O)c1cccc(NC(=O)c2ccc(CN3C(=O)c4ccccc4C3=O)cc2)c1,0%,8%,.,2%,.,12µM*
COc1ccc(Nc2nc(N)nc(CSCCO)n2)cc1,?,3%,1%,19%,13%,?
O=[N+]([O-])c1ccc(N/N=C/c2cn(-c3ccccc3)nc2-c2ccccc2)cc1,?,29%,?,20%,-26%,2.7µM*
CC1=CN2C(=N)/C(=C/c3ccco3)C(=O)N=C2S1,?,1.8µM*,-23%,2.5µM*,3.5µM*,1.5µM*
CCCNC(=O)c1cc(-c2ccco2)on1,16µM*,3.5µM*,-17%,?,18µM*,17µM*
CCOc1ccc(NC(=O)c2cc3ccccc3cc2OC)cc1,?,?,.,?,.,5.4µM*
Cc1c(Cl)c([N+](=O)[O-])nn1CC(=O)NC12CC3CC(CC(C3)C1)C2,1%,-6%,-3%,1%,-11%,0%
Cc1ccc(NNS(=O)(=O)c2ccc(C)cc2)cc1,2%,-1%,-1%,1%,-13%,21µM*
Cc1c(C=C2C(=O)c3ccccc3C2=O)cc(C#N)n1C,-2%,-5%,.,-4%,.,1%
COC(=O)c1ccccc1NC(=O)COC(=O)c1ccccc1N=Nc1ccc(N(C)C)cc1,1%,17%,-2%,2%,?,12µM*
O=c1oc(Nc2cccc(Cl)c2)nc2ccccc12,13µM*,0.79µM*,-4%,2.8µM*,11µM*,-25%
COc1cc(OC)c(C(=O)OCC(=O)Nc2c(C)n(C)n(-c3ccccc3)c2=O)cc1OC,1%,-1%,.,6%,.,1%
O=C(COc1coc(CN2CCc3ccccc3C2)cc1=O)Nc1ccc(F)cc1F,-5%,-2%,.,-5%,.,1%
CCn1c(=O)cc(SCC(=O)Nc2ccc3c(c2)OCO3)c2ccccc21,16%,-4%,1%,5%,18%,-13%
CCOc1cc(CNC(=O)c2ccc(NC(=O)c3nsc4ccccc34)cc2)ccc1OC,.,.,.,.,.,3µM*
COc1cc2ccccc2cc1C(=O)Nc1ccc(N2CCN(C)CC2)cc1,14µM*,3.5µM*,-2%,?,50%,4.8µM*
CC(C)CC(=O)n1sc(NC(=O)c2ccccc2)nc1=O,-1%,-6%,-9%,-4%,-6%,21µM*
CCOC(=O)c1c(NC(=O)/C=C/c2ccccc2)sc2c1CCCC2,.,.,.,.,11%,-2%
CCCn1ncc2c(Nc3ccc(C)c(C)c3)ncnc21,?,?,.,3.5µM*,.,24µM*
COc1ccc(CC(=O)Nc2cccc(C(=O)O)c2C)cc1,13%,17%,-6%,26%,16µM*,?
SMILES,ELG1 genotoxic,Rab9 prom act,Luc counter,NPC1 prom act,SMN2 splice up,FLuc modulator
Cc1ccnc(NC(=O)C2COc3ccccc3O2)c1 (stereo not drawn),?,3.5µM*,-9%,2.8µM*,?,9.5µM*
O=C(Nc1ccc2c(c1)OCO2)c1cnn2cccnc12,4.1µM*,1.6µM*,-20%,2.2µM*,11µM*,9.5µM*
CCOC(=O)C(CCCP(=O)(c1ccccc1)c1ccccc1)(NC(C)=O)C(=O)OCC,4%,-3%,.,1%,.,-2%
O=S(=O)(Nc1ccc2c(c1)OCCO2)c1c(F)cccc1F,4%,6%,.,-1%,.,-17%
Cc1cc2ccccn2c1C(=O)Nc1ccc(Cl)cc1,?,?,-5%,13%,14%,?
CCN=c1scc(-c2ccc(F)cc2)n1/N=C/c1ccccn1,10µM*,3.2µM*,2%,2.5µM*,13µM*,9.5µM*
CN1CCN(C(=S)NC(=O)c2ccc(C(C)(C)C)cc2)CC1,1%,0%,3%,-2%,-1%,?
Cc1ccc(C(=O)Nc2ccc3c(c2)OCCO3)o1,3.3µM*,?,?,?,.,3µM*
CCOC(=O)c1cc2c(C)n(-c3ccc(C)cc3)c(C)c2ccc1=O,8%,?,4%,?,-13%,0.38µM*
COCC(=O)OCC(=O)c1cc(C)n(-c2ccc(Br)cc2)c1C,-3%,4%,-4%,-1%,-4%,12µM*
O=C(O)CSc1n[nH]c(=O)[nH]c1=O,.,.,-4%[7.66 µM],.,-9%[9.22 µM],.
NC(=O)COC(=O)c1c2c(nc3ccccc13)CCCCC2,-2%,-1%,-1%,-4%,4%,-3%
COc1ccc(NC(=O)c2ccc(COc3ccccc3)o2)c(OC)c1,-3%,-3%,.,-2%,.,-8%
Clc1ccc(OCCCn2ccnc2)c(Br)c1,0%,-7%,0%,-5%,-11%,19µM*
CC(C)(C)NC(=O)C(c1ccccc1)N(C(=O)CNC(=O)c1cccs1)c1cccnc1 (stereo not drawn),-3%,3%,.,-2%,.,1%
Cc1cc(C(=O)CSc2nnnn2-c2ccccc2)c(C)n1CC1CCCO1 (stereo not drawn),?,1.6µM*,-3%,2.5µM*,13µM*,2.7µM*
COc1ccccc1CNC(=O)C1(c2cccs2)CCOCC1,.,.,.,.,.,4%
O=C1c2[nH]nc(-c3ccccc3)c2C(c2ccccc2)N1c1cccc(C(F)(F)F)c1 (stereo not drawn),.,.,.,.,-34%,0%
Cc1cccc(NC(=O)c2ccccc2-c2ccccc2)c1,-2%,-8%,3%,-7%,-4%,1%
COc1cc(NC(=S)NCCCN2CCOCC2)cc(OC)c1,1%,-5%,-2%,0%,-16%,0%
CCC1CCCCN1C(=O)c1cc(COc2ccc(-n3cncn3)cc2)on1 (stereo not drawn),-2%,-3%,.,-5%,.,3%
COc1ccc(NC(=O)CN2C(=O)NC3(CCCCCC3)C2=O)cc1Cl,3%,.,.,.,.,.
